These results are taken from PubChem BioAssay.

Active and inactive are the calls of the source.

A short description of assay [1]: adipocyte viability effects, profiling panel, cell-based, 3T3-L1 adipocytes, calcein-AM fluorescence, 48 h, basal (AID 1163). As to conditions: 3T3-L1 adipocytes viability, higher = more signal.
The nature of assay [2]: HepG2 cell viability effects, profiling panel, calcein-AM fluorescence, 48 h, basal (AID 1164). As to conditions: higher = more signal.
Assay [3] can be described thus: MM1S cell viability effects, profiling panel, calcein-AM fluorescence, 48 h, basal (AID 1165).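 Also: viability of MM1S multiple myeloma cells under basal unstimulated conditions.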 As to conditions: higher = more signal.
Assay [4] in a line: basal RPMI8226 viability, no added stimulus, profiling panel, cell-based, calcein-AM fluorescence, 48 h, PK04 Diversity Set (AID 1166).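 Also: cells grown under basal conditions without added stimulus.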 As to conditions: RPMI8226 myeloma viability, higher = more signal.
A short description of assay [5]: basal HepG2 mitochondrial membrane potential changes, profiling panel, cell-based, JC-1 fluorescence, 24 h, 100 nL compound (AID 1167). Conditions: higher = more signal.
The nature of assay [6]: basal 3T3-L1 adipocyte mitochondrial potential changes, profiling panel, cell-based, JC-1 fluorescence, 3T3-L1 adipocytes, 24 h, 100 nL compound (AID 1168). As to conditions: JC-1 mitochondrial fluorescence, higher = more signal, called active from +8 up or from −8 down.
A short description of assay [7]: basal RPMI8226 mitochondrial membrane potential changes, profiling panel, cell-based, JC-1 fluorescence, 24 h, 100 nL compound (AID 1169). Conditions: RPMI8226 myeloma, JC-1 mitochondrial potential fluorescence, higher = more signal.
A short description of assay [8]: basal MM1S mitochondrial membrane potential changes, profiling panel, cell-based, JC-1 fluorescence, 24 h, 100 nL compound (AID 1170). Conditions: higher = more signal.
Assay [9] can be described thus: A549 lung cancer cell viability effects, profiling panel, resazurin fluorescence, 24 h, PK04 Diversity Set (AID 1171). Conditions: higher = more signal, called active from +8 up or from −8 down. (Alamar Blue is a resazurin reagent that responds to reducing activity.)
Assay [10] can be described thus: HepG2 liver cancer cell viability effects, profiling panel, resazurin fluorescence, 24 h, PK04 Diversity Set (AID 1172). Conditions: higher = more signal.
The nature of assay [11]: basal S. cerevisiae growth modulation, no modifier, primary screen, OD600, strain BY4716, 24 h, basal condition (AID 1173). As to conditions: OD600, 24 h, higher = more signal, called active from +8 up or from −8 down.
A short description of assay [12]: MM1S myeloma cell viability, profiling panel, resazurin fluorescence, basal, 24 h, PK04 Diversity Set (AID 1174).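 Also: MM1S multiple myeloma cell line.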 As to conditions: higher = more signal, called active from +8 up or from −8 down.
Assay [13] has as its target Dihydroorotate dehydrogenase (quinone), mitochondrial (Plasmodium falciparum (isolate 3D7)) (UniProt Q08210). Put plainly: PfDHODH enzyme inhibitors, primary screen, biochemical, C-terminal His tag, absorbance 600 nm (AID 1175).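 Also: recombinant parasite enzyme with a five histidine tag at its C terminus.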 Conditions: DCIP absorbance 600 nm, higher = more signal, called active from +8 up or from −8 down.
Assay [14] can be described thus: S. cerevisiae RM11-1a growth modifiers, primary screen, strain RM11-1a, OD600, basal, 24 h (AID 1177).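 Also: cultures grown under basal conditions with no added stressor.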 Conditions: OD600, 24 h, higher = more signal, called active from +8 up or from −8 down.
A short description of assay [15]: E. coli acrAB mutant growth effects, primary screen, E. coli filamentation inducers, strain DRC39, OD650, 24 h (AID 1178).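 Also: growth measured as culture turbidity by optical density at 650 nm.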 As to conditions: higher = more signal, called active from +8 up or from −8 down.
Assay [16] can be described thus: E. coli acrAB mutant growth effects, primary screen, E. coli filamentation inducers, strain DRC39, OD650, 48 h (AID 1179).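 Also: screen aims at cell division blockers that make cells filament.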 As to conditions: E. coli DRC39 delta-acrAB growth, higher = more signal, called active from +8 up or from −8 down.
Assay [17] in a line: RPMI8226 myeloma cell viability, profiling panel, resazurin fluorescence, basal, 24 h, PK04 Diversity Set (AID 1180).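 Also: RPMI8826 multiple myeloma cell line at 5000 cells per well.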 As to conditions: higher = more signal.
Assay [18] addresses E3 ubiquitin-protein ligase XIAP (Homo sapiens) (UniProt P98170). Put plainly: XIAP binders, primary screen, biophysical, small-molecule microarray, fluorescence 635 nm (AID 1181).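 Also: score merges 667 nm emission and signal to noise over triplicate slides.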 Conditions: small-molecule microarray binding, higher = more signal.
In assay [19] the test system is XIP peptide (Xip251-270) binding. As to the kind of experiment: small-molecule binders of XIP peptide, primary screen, biochemical, small-molecule microarray, fluorescence 635/667 nm, 0.1 µg/mL protein (AID 1182). Conditions: fluorescent protein binding, 635 nm, higher = more signal, called active from +8 up or from −8 down.
A further assay concerns XIP peptide (Xip251-270). Put plainly: small-molecule binders of XIP peptide, primary screen, biochemical, small-molecule microarray, fluorescence 635/667 nm, 0.5 µg/mL protein (AID 1183). Conditions: small-molecule microarray binding, fluorescence 635 nm; higher = more signal.

Chain of E3 ubiquitin-protein ligase XIAP (Homo sapiens) (P98170 whole entry, looked up): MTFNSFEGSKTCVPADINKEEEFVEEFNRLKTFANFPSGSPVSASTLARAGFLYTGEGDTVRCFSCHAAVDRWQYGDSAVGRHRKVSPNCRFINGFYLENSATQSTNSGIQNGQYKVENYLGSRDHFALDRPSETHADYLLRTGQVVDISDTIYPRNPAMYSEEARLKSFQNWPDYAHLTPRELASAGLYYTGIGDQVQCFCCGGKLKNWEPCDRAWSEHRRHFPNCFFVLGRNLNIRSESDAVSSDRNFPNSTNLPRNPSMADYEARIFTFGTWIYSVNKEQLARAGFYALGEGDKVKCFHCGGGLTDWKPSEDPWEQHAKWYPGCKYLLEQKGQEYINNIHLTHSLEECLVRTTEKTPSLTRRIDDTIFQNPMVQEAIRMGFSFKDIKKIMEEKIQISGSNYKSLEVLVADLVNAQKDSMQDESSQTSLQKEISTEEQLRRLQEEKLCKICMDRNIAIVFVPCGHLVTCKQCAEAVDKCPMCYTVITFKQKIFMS
Chain of Dihydroorotate dehydrogenase (quinone), mitochondrial (Plasmodium falciparum (isolate 3D7)) (Q08210 whole entry, looked up): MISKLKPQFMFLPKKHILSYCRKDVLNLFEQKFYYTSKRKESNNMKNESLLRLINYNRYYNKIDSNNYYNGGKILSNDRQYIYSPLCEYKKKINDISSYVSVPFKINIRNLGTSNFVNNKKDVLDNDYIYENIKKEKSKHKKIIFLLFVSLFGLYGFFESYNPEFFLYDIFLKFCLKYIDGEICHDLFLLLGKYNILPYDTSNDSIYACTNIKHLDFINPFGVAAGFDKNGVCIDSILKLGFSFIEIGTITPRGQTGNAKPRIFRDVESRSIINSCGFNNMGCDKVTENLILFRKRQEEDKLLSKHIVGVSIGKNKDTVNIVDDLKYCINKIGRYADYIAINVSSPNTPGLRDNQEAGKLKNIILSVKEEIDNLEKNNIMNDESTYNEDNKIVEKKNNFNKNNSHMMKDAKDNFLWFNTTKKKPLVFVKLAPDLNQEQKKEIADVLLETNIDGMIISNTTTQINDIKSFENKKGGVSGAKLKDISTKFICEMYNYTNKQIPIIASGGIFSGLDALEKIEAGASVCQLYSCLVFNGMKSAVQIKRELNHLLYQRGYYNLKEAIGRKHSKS

For the molecule `C[C@@H](OCc1ccccc1)C1NC(=O)[C@@]23C(=O)N[C@@H](Cc4ccccc4)C2[C@H](C)[C@@]2(C)O[C@H]2C3/C=C/C/C=C\CNC(=O)[C@@H]2CCCN2C1=O` (stereo not given in full), the z-score in assay [1] is 0.812; in assay [2] it was 0.11; in [3], -1.11; in [4] it was -0.722; in [5], 2.87; in assay [6], 0.566 (inactive). In addition, the z-score was 0.0782 in [7]; 1.19 in assay [8]; 1.46 (inactive) in assay [9]; 0.432 in [10]; -1.9 (inactive) in [11]; 0.556 (inactive) in assay [12]. Besides, the z-score in [14] is -0.421 (inactive); in assay [15], 2.53 (inactive); in assay [16], 1.66 (inactive); in assay [17] it was 0.685. For the same molecule, the composite z-score in assay [13] was -0.0867 (inactive); in assay [18], 0.176; in assay [19], 0.187 (inactive); with XIP peptide (Xip251-270), -1.05.

`C=CCNC(=O)[C@@H]1[C@H]2C(=O)O[C@H](c3ccccc3)[C@H](c3ccccc3)N2[C@H](c2ccc(O)cc2)[C@@]12C(=O)Nc1ccccc12`: the z-score in [1] is 2.33; in assay [2] it was 0.869; in assay [3], 0.306; in assay [4] it was -2.6; in [5], -0.581; in assay [6], 0.889 (inactive). Moreover, the z-score in assay [7] was -0.824; in [8], 1.31; in [9], 0.679 (inactive); in [10] it was -0.696; in assay [11], -0.146 (inactive); in assay [12] it was 0.634 (inactive). The z-score in assay [14] is 0.87 (inactive); in assay [15] it was 0.874 (inactive); in assay [16], 0.634 (inactive); in assay [17], 0.812. Further, the composite z-score in assay [13] was -0.132 (inactive); in assay [18], 0.276; in assay [19], 0.768 (inactive); with XIP peptide (Xip251-270), 0.888.

`CCN(CC)c1ccc(N2CC=CC34O[C@@H]5C=CCOC(=O)[C@@H]5[C@H]3C(=O)N(C(CO)C(C)C)[C@@H]4C2=O)cc1` (stereo not given in full): the z-score in assay [1] was 0.471; in assay [2], 0.121; in assay [3] it was -0.413; in [4], -0.201; in assay [5], 0.296; in assay [6] it was 0.688 (inactive). For the same molecule, the z-score was 1.08 in assay [7]; 0.728 in assay [8]; 0.461 (inactive) in assay [9]; 0.492 in [10]; 0.0588 (inactive) in [11]; 0.913 (inactive) in assay [12]. Moreover, the z-score was 1.24 (inactive) in assay [14], 1.21 (inactive) in [15], 1.09 (inactive) in assay [16] and 0.687 in assay [17]. Further, the composite z-score in assay [13] was 0.764 (inactive); in [18], 0.0139; in assay [19], -0.0795 (inactive); in the assay on XIP peptide (Xip251-270), -0.51.

Regarding `C=CCC(OC(C)=O)[C@@H]1[C@@H](N(Cc2ccc(-c3cccc(C(F)(F)F)c3)o2)C(=O)c2ccc(-c3ccccc3)cc2)c2cc(OCCCO)ccc2N1C(=O)Cc1ccc(OC)cc1` (stereo not given in full), the z-score is 0.935 in assay [1]; 1.29 in assay [2]; 1.18 in [3]; 0.72 in assay [4]; 3.72 in assay [5]; 0.0243 (inactive) in assay [6]. Also, the z-score in assay [7] is -0.598; in assay [8], 1.36; in assay [9], 0.797 (inactive); in [10], 0.421; in [11], 0.0438 (inactive); in assay [12], 1.29 (inactive). Also, the z-score in [14] was -0.93 (inactive); in assay [15], 1.98 (inactive); in [16] it was 1.21 (inactive); in [17], 1.32. The composite z-score in assay [13] is 0.0258 (inactive); in [18], -0.0525; in assay [19], 0.163 (inactive); in the assay with XIP peptide (Xip251-270), -0.653.

As to `O=C(NO)[C@]1(Cc2ccccc2)N=C(c2ccc(OCCCO)cc2)O[C@@H]1c1ccccc1`, the z-score in [1] is 1.33; in [2], 1.18; in assay [3], 1.87; in assay [4] it was -0.459; in assay [5], 1.59; in assay [6], 1.3 (inactive). The z-score in [7] is -0.737; in [8] it was 1.02; in assay [9], 1.02 (inactive); in assay [10], 1.47; in assay [11] it was -2.78 (inactive); in assay [12] it was 1.41 (inactive). Moreover, the z-score in [14] is -4.43 (inactive); in [15], 2.26 (inactive); in assay [16], 2.18 (inactive); in assay [17], 0.963. The composite z-score in assay [13] is 0.461 (inactive); in [18], 0.0402; in assay [19] it was -0.592 (inactive); in the assay with XIP peptide (Xip251-270) it was -1.32.

On to `CCOC(=O)C[C@H]1[C@H](OC(=O)c2ccc(-c3ccccc3)cc2)[C@@H](NC(=O)c2ccccc2)c2cc(OCCCO)ccc2N1C(=O)c1ccccc1`, for which the z-score was 1.54 in assay [1]; -0.159 in assay [2]; 1.11 in assay [3]; -0.132 in [4]; 3.28 in assay [5]; 0.318 (inactive) in [6]. Besides, the z-score in [7] is 0.709; in [8], 1.38; in [9], -0.325 (inactive); in assay [10], 0.643; in [11], -1.34 (inactive); in [12] it was 1.83 (inactive). In addition, the z-score was -1.37 (inactive) in assay [14], 1.76 (inactive) in [15], 1 (inactive) in assay [16] and 0.815 in [17]. Besides, the composite z-score in assay [13] is 0.594 (inactive); in [18], -0.0351; in assay [19], 0.358 (inactive); with XIP peptide (Xip251-270), -0.206.

For `O=C(NCc1ccccc1)[C@@H]1c2ccccc2C(=O)N(Cc2ccccc2Cl)[C@H]1c1ccc(CO)cc1`, the z-score in [1] was 1.23; in [2], -0.005; in assay [3], 0.138; in assay [4], -0.256; in [5] it was 1.99; in assay [6], -0.0174 (inactive). In addition, the z-score in assay [7] is -0.939; in assay [8], -0.0877; in [9] it was 1.39 (inactive); in [10] it was 0.714; in assay [11] it was -1.18 (inactive); in assay [12] it was 0.687 (inactive). The z-score is -1.44 (inactive) in assay [14], 0.392 (inactive) in assay [15], 0.123 (inactive) in [16] and 1.63 in assay [17]. In addition, the composite z-score in [13] was -1.17 (inactive); in [18] it was 0.0115; in assay [19], 0.188 (inactive); with XIP peptide (Xip251-270), 0.819.

As for `C=C(C(=O)CC[C@H](OC(C)=O)c1ccc(CO)o1)C(C)C`, the z-score in assay [1] was 2.11; in assay [2], -1.14; in [3] it was -2.73; in assay [4] it was -0.639; in assay [5] it was 0.672; in assay [6] it was 2.3 (inactive). The z-score in assay [7] is -0.378; in assay [8] it was 0.548; in assay [9] it was -0.158 (inactive); in [10] it was 0.0204; in assay [11], -0.273 (inactive); in assay [12], 0.0516 (inactive). Further, the z-score was -0.487 (inactive) in assay [14], 1.63 (inactive) in assay [15], 0.359 (inactive) in assay [16] and 0.739 in [17]. The composite z-score in assay [13] is -0.969 (inactive); in assay [18] it was 0.0028; in assay [19], 2.48 (inactive); in the assay with XIP peptide (Xip251-270), -0.365.
